This passage reports outcome results from PubChem BioAssay AID743314 (Broad Institute, 2014).

Measured potencies and affinities stand elsewhere. Records with an inconclusive call do not appear. Calls of active or inactive are those of the source.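 How the source made its calls: active means fitted half-maximal concentration no higher than twice the top tested dose, in every repeat run; inconclusive means repeat runs disagree, poor fit, or flat partial inhibition; inactive means the rest.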

The experiment deals with Endoplasmic reticulum aminopeptidase 1 (Homo sapiens) (UniProt Q9NZ08). The experiment in a line: ERAP1 aminopeptidase inhibitors, dose response, biochemical, cherry-pick, set 2, plate reader (AID 743314). Conditions: Recombinant ERAP1, Leu-AMC fluorescence, 60 min; series mostly up to 11 µM.
Endoplasmic reticulum aminopeptidase 1 (Homo sapiens), sequence (Q9NZ08 whole entry, looked up): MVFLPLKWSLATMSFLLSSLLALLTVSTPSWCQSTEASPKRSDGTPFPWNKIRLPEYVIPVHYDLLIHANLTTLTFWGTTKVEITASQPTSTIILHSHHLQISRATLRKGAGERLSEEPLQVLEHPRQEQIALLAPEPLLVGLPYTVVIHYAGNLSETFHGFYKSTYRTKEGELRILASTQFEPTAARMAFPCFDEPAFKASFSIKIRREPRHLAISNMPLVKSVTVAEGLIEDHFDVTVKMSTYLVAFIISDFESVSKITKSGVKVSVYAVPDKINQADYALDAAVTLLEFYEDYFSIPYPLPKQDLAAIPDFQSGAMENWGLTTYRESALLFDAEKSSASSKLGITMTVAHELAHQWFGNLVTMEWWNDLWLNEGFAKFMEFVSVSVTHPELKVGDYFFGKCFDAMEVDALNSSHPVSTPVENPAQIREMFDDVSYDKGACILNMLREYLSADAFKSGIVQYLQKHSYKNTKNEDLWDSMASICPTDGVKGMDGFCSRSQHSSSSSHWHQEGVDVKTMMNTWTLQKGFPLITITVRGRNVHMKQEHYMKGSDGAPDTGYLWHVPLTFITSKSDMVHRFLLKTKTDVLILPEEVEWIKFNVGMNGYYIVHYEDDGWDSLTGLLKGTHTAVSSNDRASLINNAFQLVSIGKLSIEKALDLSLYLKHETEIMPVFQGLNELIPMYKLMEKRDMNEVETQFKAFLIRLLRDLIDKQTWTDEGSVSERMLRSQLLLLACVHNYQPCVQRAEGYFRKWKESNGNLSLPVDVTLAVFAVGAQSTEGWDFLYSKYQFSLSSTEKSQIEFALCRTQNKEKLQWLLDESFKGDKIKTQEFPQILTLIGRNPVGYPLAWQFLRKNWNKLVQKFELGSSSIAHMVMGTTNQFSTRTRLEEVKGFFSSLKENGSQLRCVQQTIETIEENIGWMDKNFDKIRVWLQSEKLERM
`CC(C)[C@H](NC(N)=O)C(=O)NNC(=O)COc1cccc(C(F)(F)F)c1`: the result was inactive.

For the compound `O=C(Cc1ccccn1)N1CC(=O)N2[C@@H](CO)[C@H](c3ccc(C#CC4CCCC4)cc3)[C@@H]2C1`, the result was inactive.

For the compound `CCCC#Cc1ccc(CC[C@H]2O[C@H]3CC[C@H](CO)O[C@H]3C[C@@H]2NC(=O)CN2CCOCC2)cc1`, the outcome was inactive.

Turning to `COc1ccc(NC(=O)N[C@@H]2CC[C@@H](CCn3cc(-c4ccc(F)cc4)nn3)O[C@H]2CO)cc1`, the outcome was inactive.

Consider `Cc1cccc(C)c1NC(=O)CSc1nnc(NC(=O)c2ccccc2C(=O)O)s1`, for which the result was inactive.

Turning to `COc1ccccc1OCCNC(=O)C1CCCCC1`, the result was inactive.

Turning to `C[C@@H]1CCCCO[C@@H](CN(C)C)[C@H](C)CN([C@H](C)CO)C(=O)c2cc(NS(=O)(=O)c3ccc(Cl)cc3)ccc2O1`, the result was inactive.

Take `CNC[C@H]1Oc2c(NC(=O)Nc3ccc(F)cc3)cccc2C(=O)N([C@@H](C)CO)C[C@@H]1C`: the result was inactive.

As for `C[C@H]1CN([C@@H](C)CO)C(=O)c2cccc(NC(=O)Nc3ccc(F)cc3)c2O[C@@H]1CN(C)C(=O)Nc1ccc2c(c1)OCO2`, the result was inactive.

As to `Cc1ccc(NC(=O)C2CCCN2C(=O)c2cccs2)c(C)c1` (stereo not drawn), the result was inactive.

Take `CC(=O)Nc1ccc2nc(NC(=O)CN3CCOCC3)sc2c1`: the result was inactive.

`CCn1c(SCC(=O)NCc2ccccc2)nnc1C(CO)NC(=O)c1ccccc1` (stereo not drawn): the outcome was inactive.

With `C[C@H]1CN([C@@H](C)CO)C(=O)c2cc(-c3ccc(F)cc3)cnc2O[C@H]1CN(C)CC1CCCCC1`, the result was inactive.

Consider `O=C(CC1CC1)N1[C@H](CO)[C@@H](c2ccccc2)C12CN(Cc1cc(F)ccc1F)C2`, for which the result was inactive.

Turning to `O=C(CNC(=O)OCc1ccccc1)Nc1ccc(F)cc1`, the outcome was inactive.

Consider `CC(Sc1nnc(-c2cccnc2)n1C)C(=O)N1CCOCC1` (stereo not drawn), for which the result was inactive.

As to `CN1C2=NCCN2C(=O)c2cc(Cl)ccc21`, the result was inactive.

Consider `O=C(CN1CCN(S(=O)(=O)N2CCOCC2)CC1)Nc1ccc(Cl)c(Cl)c1`, for which the outcome was inactive.

Consider `Cc1cc(Br)ccc1NC(=O)CN(C)C(=O)Cn1c(=O)cnc2ccccc21`, for which the result was inactive.

In the case of `Cc1ccc(-c2cc(C(=O)N3CCCC3)c3ccccc3n2)s1`, the outcome was inactive.

Regarding `CCCCC1CCC(C(=O)OC(C)C(=O)Nc2ccc(NC(C)=O)cc2)CC1` (stereo not drawn), the result was inactive.

In the case of `COc1ccc2c3c([nH]c2c1)[C@H](CO)NCC31CN(Cc2cc(F)ccc2F)C1`, the result was inactive.

On to `Cc1ccc(SC(C)C(=O)NCc2ccncc2)cc1` (stereo not drawn), for which the outcome was inactive.

Turning to `C[C@H]1CCCCO[C@@H](CN(C)C)[C@@H](C)CN([C@@H](C)CO)C(=O)c2cc(NS(=O)(=O)c3ccc(Cl)cc3)ccc2O1`, the result was inactive.

Regarding `CN(CC(=O)Nc1ccccc1C(F)(F)F)C(=O)CSc1nnc(-c2ccncc2)n1C`, the outcome was inactive.

With `COc1ccc(C(=O)NCc2nnc(SCCOc3ccccc3)n2C)cc1`, the result was inactive.

Consider `C[C@H]1CN([C@@H](C)CO)C(=O)CCCn2cc(nn2)CO[C@@H]1CN(C)Cc1ccccc1`, for which the outcome was inactive.

In the case of `Cc1cc(C)cc(N2CC(c3nc4ccccc4n3C)CC2=O)c1` (stereo not drawn), the result was inactive.

With `C[C@@H]1CN([C@@H](C)CO)C(=O)c2cc(NS(=O)(=O)c3ccc(Cl)cc3)ccc2O[C@@H](C)CCCCO[C@H]1CN(C)C`, the result was inactive.

`CCc1ccc(NS(=O)(=O)c2ccc(C)c(C(=O)N3CCOCC3)c2)cc1`: the outcome was inactive.

For the compound `Cc1cc(C)n2nc(C(=O)N3CCN(c4ccc([N+](=O)[O-])cc4)CC3)nc2n1`, the result was inactive.

As to `C[C@@H]1CN([C@@H](C)CO)C(=O)c2cccc(NC(=O)Nc3ccc(C(F)(F)F)cc3)c2O[C@H]1CN(C)C`, the outcome was inactive.

Turning to `CCOC(=O)c1c(NC(=O)COC(=O)CCNS(=O)(=O)c2ccccc2)sc(C(=O)NC)c1C`, the result was inactive.

As to `CCCNC(=O)C[C@H]1CC[C@@H]2[C@H](COC[C@H](O)CN2C(=O)Nc2cccc(Cl)c2)O1`, the outcome was inactive.

For `C[C@@H]1CN([C@H](C)CO)C(=O)c2cccc(NS(=O)(=O)c3ccc(Cl)cc3)c2O[C@@H]1CN(C)C(=O)Nc1ccccc1`, the outcome was inactive.

In the case of `CCCCCn1c(=NC(=O)c2ccco2)c(C(=O)OCC)cc2c(=O)n3ccccc3nc21`, the outcome was inactive.

Take `O=c1cc(CN2CCN(Cc3ccccc3)CC2)c2ccc(O)cc2o1`: the outcome was inactive.

As for `COc1ccc(CN(C)C[C@H]2Oc3c(NC(=O)NC4CCCCC4)cccc3C(=O)N([C@H](C)CO)C[C@@H]2C)cc1`, the outcome was inactive.
